KCNQ2 pot: potentiators of rat KCNQ2 potassium channel; Potassium voltage-gated channel subfamily KQT member 2 (Rattus norvegicus), O88943; CHO-K1 KCNQ2, FluxOR thallium flux fluorescence; hits give high values; B-score at 10 µM; actives 0.54% (n = 310,000); AID 2239, 2010;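 active = fluorescence ratio B-score at least 3 SD of library B-scores, with initial fluorescence B-score within 3 of them, cut at about 5.3 in these data; same plate scores as AID 2156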;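 also: B-score of peak minus minimum over baseline fluorescence ratio after K+ and Tl+ stimulus; positive B-score means potentiation of KCNQ2 with more thallium influx and brighter signal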
KCNQ2 inh: rat KCNQ2 potassium channel inhibitors, primary screen, cell-based, CHO-K1, FluxOR thallium flux, B-score; Potassium voltage-gated channel subfamily KQT member 2 (Rattus norvegicus), O88943; B-score at 10 µM; 20 min; hits give low values; AID 2156, 2009; actives 1.1% (n = 310,000);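 active = fluorescence ratio B-score at most minus 3 library SDs, with starting brightness B-score within 2 library SDs, cut at about -5.5 in these data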
Kir21 confirm: mouse Kir2.1 channel blockers, retest, confirmation, cell-based, FluxOR thallium flux, duplicate. shares compounds with KCNQ2 pot. Kir2.1-expressing cells, FluxOR thallium flux fluorescence; hits give low values. Tl flux remaining, % of negative control (hits give low values), % at 10 µM. actives 41% (n = 2,300);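 active = Primary-screen hit whose thallium flux fell at least 3 control SD below untreated wells in both duplicates, with normal baseline fluorescence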;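 also: 0% = blank wells without stimulus and 100% = stimulated no-compound controls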
HEK293 ctr: alters thallium flux in parental HEK293 cells, Kir2.1 counter-screen; shares compounds with KCNQ2 pot; FluxOR thallium flux fluorescence; 0% = unstimulated blank wells; FluxOR signal as % of negative control (100 = no effect), % at 10 µM; actives 19% (n = 2,300); AID 2105;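 active = dye signal at least 3 control SD above or below untreated wells in both duplicates, raw fluorescence within 3, either direction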;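 also: percent is based on the flux ratio of peak minus minimum fluorescence over baseline F0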
CHO-K1 ctr: nonspecific thallium flux increase in parental CHO-K1, confirmation, counter-screen for KCNQ2 potentiator project, cell-based, FluxOR thallium flux, duplicate; parental CHO-K1 cells, FluxOR thallium flux fluorescence; zero = vehicle mean+3SD, 100% = vehicle-minus-blank window; shares compounds with KCNQ2 pot; actives 43% (n = 1,200); activity increase over 3SD of controls, % at 10 µM;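 active = signal rise of at least 3 SD above the untreated control mean, in both duplicate wells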;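 also: counter screen of KCNQ2 potentiator hits so any rise reflects channel-independent effects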
KCNQ1 pot spec: human KCNQ1 channel potentiation off-target, confirmation, selectivity assay for KCNQ2 potentiator project, cell-based, CHO, FluxOR thallium flux. activation over 3SD threshold, % at 10 µM. actives 28% (n = 1,200). shares compounds with KCNQ2 pot. CHO KCNQ1 stable, FluxOR thallium flux fluorescence; beyond 3SD, as % of vehicle-control signal;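 active = fluorescence ratio rise of at least 3 SD of vehicle wells above their mean, in both replicate wells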;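 also: 0% = vehicle mean plus 3 SD and 100% = vehicle minus unstimulated blank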
Target sequence (P51787 whole entry, looked up): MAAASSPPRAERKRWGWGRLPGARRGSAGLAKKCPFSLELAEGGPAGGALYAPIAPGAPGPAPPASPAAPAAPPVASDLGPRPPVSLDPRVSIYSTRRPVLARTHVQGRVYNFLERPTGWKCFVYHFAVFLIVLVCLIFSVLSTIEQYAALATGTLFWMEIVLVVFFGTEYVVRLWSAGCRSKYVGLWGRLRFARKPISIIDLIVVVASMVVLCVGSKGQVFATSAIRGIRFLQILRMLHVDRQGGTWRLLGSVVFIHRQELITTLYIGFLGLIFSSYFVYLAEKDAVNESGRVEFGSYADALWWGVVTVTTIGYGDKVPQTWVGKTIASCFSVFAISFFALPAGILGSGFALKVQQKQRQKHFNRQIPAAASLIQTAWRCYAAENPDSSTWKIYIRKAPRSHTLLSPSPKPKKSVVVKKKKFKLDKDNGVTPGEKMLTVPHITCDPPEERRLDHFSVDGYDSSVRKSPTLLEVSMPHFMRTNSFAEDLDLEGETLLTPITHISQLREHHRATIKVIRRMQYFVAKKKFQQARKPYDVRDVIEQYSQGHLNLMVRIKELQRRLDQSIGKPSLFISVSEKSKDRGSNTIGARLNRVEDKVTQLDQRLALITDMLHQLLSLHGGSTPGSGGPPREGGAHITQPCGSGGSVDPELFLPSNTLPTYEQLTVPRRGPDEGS
KCNQ2 pot conf: rat KCNQ2 channel potentiators, confirmation, cell-based, CHO, FluxOR thallium flux, duplicate; CHO-KCNQ2 cells, FluxOR thallium flux fluorescence; shares compounds with KCNQ2 pot; potentiation, less the hit threshold, % at 10 µM; actives 68% (n = 1,200);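 active = fluorescence ratio rising 3 SD or more over the vehicle control mean in both replicates, plus primary screen hit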;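 also: peak minus minimum thallium fluorescence divided by baseline after K/Tl stimulus; 0% = vehicle mean plus 3 SD and 100% = vehicle minus unstimulated blank difference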
Kir21 spec: mouse Kir2.1 channel activation off-target, confirmation, selectivity assay for KCNQ2 potentiator project, cell-based, HEK293, FluxOR thallium flux. shares compounds with KCNQ2 pot. HEK293 Kir2.1, FluxOR thallium flux fluorescence. activity over 3SD threshold, % at 10 µM. actives 2% (n = 1,200). AID 2345, 2010;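 active = fluorescence ratio rise of at least 3 SD above the vehicle-control mean, seen in both replicates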;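 also: 0% = vehicle mean plus 3 SD and 100% = vehicle minus no-stimulus blank window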
KCNQ2 W236L pot: potentiators of retigabine-insensitive KCNQ2 W236L, mechanism study for KCNQ2 potentiator project, cell-based, rat KCNQ2 W236L, CHO, automated patch clamp; shares compounds with KCNQ2 pot; automated patch clamp current; current increase over 3SD of negative controls (%), hits give high values, % at 25 µM; actives 10% (n = 940);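 active = current increase at least 3 SD of the untreated controls above them in both duplicate recordings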
Active calls of the source: *; i = inactive; / = not tested or not shown. Compounds with a hit are over-represented: about 1.6% of the library has one in this group of screens.

SMILES	KCNQ2 pot	KCNQ2 inh	Kir21 confirm	HEK293 ctr	others
Cc1sc(NC(=O)c2ccco2)c(C(c2cccnc2)N2CCN(CCO)CC2)c1C (configuration not stated)	1.1	i	/	/
Cc1ccc(C(=O)NCc2ccncc2)cc1S(=O)(=O)Nc1cccc(C)c1C	/	i	/	/
C(=C\c1ccccc1)/CN1CCN(C(c2ccccc2)c2ccccc2)CC1	/	i	/	/
O=S(=O)(N/N=C/c1ccc2c(c1)OCO2)c1ccc(Br)cc1	/	i	/	/
Cc1cccc(CN2CCc3c([nH]c4ccccc34)C2)c1	1.5	i	43%*	i
CC1(C)CC(NC(=O)c2cc(Cl)ccc2Cl)CC(C)(C)N1	/	i	/	/
COC(=O)C1=NN(C(=O)c2ccc(Cl)cc2)C(O)(c2ccccc2)C1 (configuration not stated)	7.2*	i	i	424%*	CHO-K1 ctr=-13;KCNQ1 pot spec=95*;KCNQ2 pot conf=55*;Kir21 spec=-12;KCNQ2 W236L pot=i
CCC(C)c1ccccc1NC(=S)NC(=O)c1ccco1 (configuration not stated)	12*	i	i	383%*	CHO-K1 ctr=-7;KCNQ1 pot spec=68*;KCNQ2 pot conf=48*;Kir21 spec=-16;KCNQ2 W236L pot=i
CCCCOc1ccc(NC2=NC3(CCCC3)N=C(N)N2)cc1	1.7	i	/	/
CC1Cc2cc(/C=C3/SC(=S)NC3=O)ccc2O1 (configuration not stated)	10*	i	i	145%*	CHO-K1 ctr=-13;KCNQ1 pot spec=-14;KCNQ2 pot conf=7.8*;Kir21 spec=-31;KCNQ2 W236L pot=4.5%*
O=C(NCc1ccc(Cl)cc1Cl)Nc1ccccc1	11*	i	i	i	CHO-K1 ctr=-3;KCNQ1 pot spec=4.9*;KCNQ2 pot conf=29*;Kir21 spec=-34;KCNQ2 W236L pot=9.9%*
O=C(CC(=O)NCc1ccccc1)NCc1ccccc1	1.1	i	/	/
Cc1cc2c(ncn2C)c(NS(=O)(=O)c2ccc(F)cc2)c1C	0.03	i	/	/
COc1ccc(/C=C2\Sc3ccc(C(=O)N4CCc5ccccc5C4)cc3N(C)C2=O)cc1	/	i	/	/
CCCn1c(=N)n(CC(O)COc2ccc(C)cc2)c2ccccc21 (configuration not stated)	1.5	i	/	/
COc1ccccc1N1CCN(C(=O)CSc2nc(C)c(Cc3ccccc3)c(=O)[nH]2)CC1	9.2*	i	i	i	CHO-K1 ctr=-13;KCNQ1 pot spec=-17;KCNQ2 pot conf=29*;Kir21 spec=-27;KCNQ2 W236L pot=i
CCOc1ccc(S(=O)(=O)N(C)c2ccc(OCC(=O)NCc3ccc(C(=O)OC)cc3)cc2)cc1	/	i	/	/
CC(=O)c1cc2c(cc1NC(=O)c1ccc(Cl)cc1)OCCO2	0.02	i	/	/
COc1ccc(Cl)cc1C(=O)NCCN(C)C	0.4	i	/	/
O=C(CN1CCN(c2ccccn2)CC1)Nc1ccccc1Br	/	i	/	/
CCCCCCNC(=O)CC(c1ccccc1)c1cc(Br)ccc1O (configuration not stated)	29*	i	i	i	CHO-K1 ctr=-3;KCNQ1 pot spec=-28;KCNQ2 pot conf=64*;Kir21 spec=-43;KCNQ2 W236L pot=i
CC1(C)Cc2nc(-c3ccccc3)nc(SCC(=O)N3CCOCC3)c2CO1	/	i	/	/
COc1cc(NC(=O)c2cc(C)nc3ccccc23)cc(OC)c1OC	/	i	/	/
COCCn1c(SCC(=O)Nc2nc(C)c(Cl)cc2Cl)nc2ccccc21	0.7	i	62%*	i
CC/C=C/C(=O)N1CC2(CC(c3cccc(NC(=O)COc4ccc(Cl)cc4)c3)=NO2)C[C@H]1C(N)=O (some centres not stated)	0.93	i	/	/
SMILES	KCNQ2 pot	KCNQ2 inh	Kir21 confirm	HEK293 ctr	others
Cc1ccc(CS(=O)(=O)c2ncc(Cl)c(C(=O)Nc3nnc(C(C)C)s3)n2)cc1	16*	i	i	182%*	CHO-K1 ctr=0;KCNQ1 pot spec=-13;KCNQ2 pot conf=102*;Kir21 spec=-46;KCNQ2 W236L pot=77%*
O=C(O)C1CCCN1C(=O)NC1CCCCC1 (configuration not stated)	1.1	i	/	/
CC(=O)Nc1cccc(OCC(=O)Nc2ccccc2)c1	1.1	i	/	/
CC(C)CCNC(=O)COc1cccc2c1OC(C)(C)C2	0.68	i	/	/
COc1cc(F)ccc1S(=O)(=O)n1c(C)nc2ccccc21	/	i	52%*	i
CCOC(=O)c1cc(NC(=O)c2ccccc2)c(=O)n2c1oc1ccccc12	1.2	i	/	/
O=C(Nc1ccccc1)N(Cc1ccccc1)CC(O)C(F)(F)F (configuration not stated)	/	i	/	/
CCN(c1ccc(OC)cc1)S(=O)(=O)c1ccc2c(c1)NC(=O)CS2	/	i	/	/
O=C(Nc1ccc2c(c1)CN(Cc1ccccc1O)CC2)C1CCCO1 (configuration not stated)	2.3	i	/	/
Cc1ccc(OCCOCCN2CCN(C)CC2)c(C(C)(C)C)c1	0.05	i	/	/
CSc1ccc(CN(C)C(C)C(=O)NCc2ccccc2)cc1 (configuration not stated)	/	i	34%*	i
O=C(Nc1ccc(CSc2ccccc2)cc1)c1ccco1	6.9*	i	i	i	CHO-K1 ctr=76*;KCNQ1 pot spec=-13;KCNQ2 pot conf=-2;Kir21 spec=-46;KCNQ2 W236L pot=i
Cc1ccc(C(=O)c2ccc(C)cc2)cc1	/	i	/	/
COc1ccc(CCC(C)NCCc2ccc(Cl)cc2Cl)cc1 (configuration not stated)	/	i	16%*	i
COc1ccc(S(=O)(=O)Nc2ccccc2SC)cc1C	/	i	54%*	i
Cc1c(C)n(C)c2ccc(C(=O)N3CCN(c4ccccc4)CC3)cc12	/	i	/	/
Cc1ccc(NC(=O)CSc2nc3ncc(Cl)cc3[nH]2)c(C)c1	0.68	i	/	/
Cc1ccc(/C=C2/Sc3ccc(C(=O)NCCN4CCOCC4)cc3NC2=O)cc1	/	i	/	/
CNC(=O)COc1coc(CN2CCN(c3ccc(F)cc3)CC2)cc1=O	1.2	i	/	/
